Only some compounds are listed: those with a hit (about 1.4% of all), similar ones and a draw of the others.
BCLXL inh: inhibitors of human Bcl-xL. AID 2129. Q07817. inhibition, % at 10.9 µM. 0.7% of 320,000 active. GST-Bcl-xL / FITC-Bim BH3 peptide fluorescence polarization;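 active means inhibition above the mean of all tested compounds plus 3 SD, cutoff set per campaign, cut at about 30% in these data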;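 further: 0% = DMSO wells and 100% = unlabeled Bim-BH3 peptide competitor; inhibitors lower millipolarization by displacing the labeled peptide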
EBV gp42 inh: inhibitors of Epstein-Barr virus glycoprotein 42 | inhibition, % (tested at 21.74 µM) | 0.42% of 220,000 active | Q1HVG2 | AID 1085 | Fluorescence polarization binding assay, mP read-out; in the data active means inhibition above about 50%
MEX-5 binding: C. elegans MEX-5 TCR-2 RNA binding activity; Q9XUB2; MEX-5/FITC-TCR2 RNA binding, fluorescence polarization; hits give low values; activity score (negative = inhibition of binding), % at 10 µM; 0.38% of 300,000 active; AID 1832;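 active means inhibition past about -25% in most replicates, and total fluorescence under double the plate's negative control median, limit read from the data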;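 further: 0% = DMSO and -100% = 5 µM competing unlabeled TCR2 RNA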
GLD-1 RNA inh: GLD-1-TGE RNA interaction inhibition (C. elegans); AID 2280; Q17339; 0.44% of 320,000 active; inhibition, % at 5.96 µM; purified GLD-1 + fluorescein TGE RNA, fluorescence polarization;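 active means percent inhibition above a per-plate cutoff, the plate mean of test compounds plus 3 SD, cut at about 30% in these data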;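 further: 0% = DMSO wells with GLD-1 and probe and 100% = wells lacking GLD-1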
E coli Lon inh: E. coli protease La inhibition; P0A9M0; purified E. coli Lon protease, fluorescence polarization; inhibition, % at 7.94 µM; 0.42% of 360,000 active; AID 602123; in the data active means inhibition above about 13%, passing the limit was not always enough;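 further: 0% = enzyme with probe and DMSO and 100% = no enzyme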
Target sequence (P0A9M0 whole entry, looked up): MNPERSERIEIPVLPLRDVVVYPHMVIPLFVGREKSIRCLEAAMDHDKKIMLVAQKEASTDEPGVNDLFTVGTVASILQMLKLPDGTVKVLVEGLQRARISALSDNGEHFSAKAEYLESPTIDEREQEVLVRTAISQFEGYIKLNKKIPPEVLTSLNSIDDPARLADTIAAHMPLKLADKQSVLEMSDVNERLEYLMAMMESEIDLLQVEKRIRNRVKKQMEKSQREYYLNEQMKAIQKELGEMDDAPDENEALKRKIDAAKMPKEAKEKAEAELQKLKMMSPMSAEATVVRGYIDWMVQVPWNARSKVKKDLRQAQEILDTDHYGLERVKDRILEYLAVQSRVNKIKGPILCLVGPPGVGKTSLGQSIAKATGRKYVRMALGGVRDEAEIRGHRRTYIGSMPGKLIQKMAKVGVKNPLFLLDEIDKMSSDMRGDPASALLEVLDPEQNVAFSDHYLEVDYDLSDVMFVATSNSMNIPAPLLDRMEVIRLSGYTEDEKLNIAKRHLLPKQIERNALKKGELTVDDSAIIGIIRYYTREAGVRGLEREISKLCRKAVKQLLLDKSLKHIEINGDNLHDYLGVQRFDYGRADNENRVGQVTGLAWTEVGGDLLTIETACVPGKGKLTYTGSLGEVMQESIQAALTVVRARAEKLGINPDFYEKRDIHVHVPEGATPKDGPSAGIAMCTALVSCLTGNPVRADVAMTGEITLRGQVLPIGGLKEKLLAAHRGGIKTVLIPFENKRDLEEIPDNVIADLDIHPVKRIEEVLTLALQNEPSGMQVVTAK
MCL1-BIM inh: MCL1-BIM-BH3 interaction inhibition (human); inhibition, % at 10.9 µM; GST-MCL1 / FITC-Bim-BH3 fluorescence polarization; 0.68% of 320,000 active; Q07820; AID 2057;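 active means inhibition above the mean inhibition of all tested compounds plus 3 SD, set per campaign, cut at about 40% in these data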;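 further: 0% = DMSO wells and 100% = unlabeled Bim-BH3 peptide control; higher means more loss of mP so more displacement of Bim peptide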
GLD1 RNA confirm: GLD-1 TGE RNA interaction inhibition, confirmation. shares compounds with GLD-1 RNA inh. GLD-1/FL-TGE RNA fluorescence polarization, biochemical. inhibition, % at 5.96 µM. 10% of 550 active;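 active means average inhibition across triplicates above the hit cutoff set in the primary screen, cut at about 32% in these data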;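 further: 0% = GLD-1 with RNA probe and DMSO and 100% = wells lacking GLD-1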
eLon confirm: confirmation of E. coli Lon protease inhibitors | shares compounds with E coli Lon inh | purified E. coli Lon, fluorescence polarization | inhibition, % at 7.94 µM | 31% of 1,400 active; in the data active means inhibition above about 16%;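 further: 0% = enzyme with probe and DMSO and 100% = no enzyme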
Numbers without * were called inactive; nt = not tested or not shown; + = active, no number.

SMILES	BCLXL inh	EBV gp42 inh	MEX-5 binding	GLD-1 RNA inh	E coli Lon inh	MCL1-BIM inh	eLon confirm	others
CCCCn1c(SCC(=O)N2CCCCC2)nc2cc(S(N)(=O)=O)ccc21	-5	-33	1	2	-10	7	nt
Cc1cccc(NC(=O)c2ccccc2Br)n1	4	-32	1	5	0	0	nt
CCn1c2ccccc2c2cc(NS(=O)(=O)c3ccccc3C)ccc21	8	-11	0	3	14*	5	-4
Cc1oc(/N=C/c2ccc3c(c2)OCO3)c(C#N)c1C	16	1	-3	36*	4	19	nt	GLD1 RNA confirm=-3
c1ccc(CSc2nnc(-c3cccs3)o2)cc1	6	13	-1	4	-4	2	nt
Nc1nc(-c2ccccc2)cn1N	4	-21	2	2	0	9	nt
CCC(COC(C)=O)Nc1nc2c([nH]1)c(=O)n(C)c(=O)n2C (centres undefined)	-2	-19	-3	8	0	0	nt
CCN(CC)C(=O)CSc1nnc2nnc3cc(C)ccc3n12	28	31	-4	42*	40	32	nt	GLD1 RNA confirm=23
O=c1[nH]c2cc3ccccc3cc2nc1C(F)(F)F	14	28	-11	58*	26*	14	37*	GLD1 RNA confirm=60*
CCOC(=O)CCC(=O)NCc1ccc2c(c1)cc(C)n2C	38*	14	-4	31*	39*	44*	-4	GLD1 RNA confirm=11
CCOc1ccc(-n2c(Cc3cc(=O)[nH]c(=O)[nH]3)nnc2SCC(=O)OC)cc1	6	-28	-3	7	16*	4	13
Nc1c(C(=O)OCC(=O)Nc2ccccc2Br)[nH]c(=O)[nH]c1=O	nt	nt	nt	39*	2	nt	nt	GLD1 RNA confirm=9
COCCn1c(Cc2ccccc2)nnc1SC(C)C(=O)NC1CC1 (centres undefined)	-9	nt	nt	1	3	0	nt
CCOC(=O)CSc1nnc(Cc2cc(=O)[nH]c(=O)[nH]2)n1-c1ccc(Cl)cc1	21	7	-10	38*	15*	26	12	GLD1 RNA confirm=7
O=C(Cc1ccc(-c2ccccc2)cc1)Nc1ncccc1O	25	nt	0	31*	-10	29	nt	GLD1 RNA confirm=0
CCOC(=O)CSc1nc2cc(C)ccc2cc1C#N	14	-18	2	3	27*	6	9
CC(C)C(=O)N[C@@H]1c2ccccc2CC[C@H]1OCc1ccccc1	nt	nt	nt	nt	-6	nt	nt
CC1CN(C2=Nc3cccc4cccc2c34)CC(C)O1 (centres undefined)	38*	35	-19	47*	28*	35	14	GLD1 RNA confirm=36*
[O-][n+]1c(/C=C/c2ccccc2)ccc2ccccc21	nt	nt	-1	nt	0	nt	nt
COc1cc(CNC2CCCC2)cc(Cl)c1OCc1ccc(F)cc1	5	-9	-1	52*	3	3	nt	GLD1 RNA confirm=-2
N=c1c(S(=O)(=O)c2ccc(Cl)cc2)cc2c(=O)n3ccccc3nc2n1CCN1CCOCC1	-6	-4	-2	-1	-8	-5	nt
COC(=O)CN1C(=O)N/C(=C/c2ccc(C)o2)C1=O	29	-12	-6	63*	12	26	nt	GLD1 RNA confirm=-8
Cc1ccc(N2C(=O)c3cccc4c(C(=O)O)ccc(c34)C2=O)cc1	2	-20	3	0	nt	2	nt
CCc1ccc2c(COC(=O)C3CSC4(C)CCC(=O)N34)cc(=O)oc2c1 (centres undefined)	1	nt	nt	2	6	5	nt
O=C1C(Cl)=C(N2CCCCC2)C(=O)C(Cl)=C1c1cnc(N2CCCCC2)s1	nt	-21	-4	nt	5	nt	nt
SMILES	BCLXL inh	EBV gp42 inh	MEX-5 binding	GLD-1 RNA inh	E coli Lon inh	MCL1-BIM inh	eLon confirm	others
CC(C)CN(C(=O)CSc1nnc(C2CC2)n1-c1ccccc1)C1CCS(=O)(=O)C1 (centres undefined)	0	nt	nt	1	56*	4	55*
CCCn1c(N)c(N(CCOC)C(=O)Cc2ccc(S(=O)(=O)N3CCOCC3)s2)c(=O)[nH]c1=O	41*	nt	-26*	38*	-1	39	nt	GLD1 RNA confirm=51*
O=C(Nc1nc2ccccc2s1)C1c2ccccc2Oc2ccccc21	2	-16	1	0	-13	7	nt
COc1ccc(NC(=O)Cc2ccc(C)c(C)c2)cc1S(=O)(=O)N1CCCCC1	nt	nt	nt	8	-11	nt	nt
COc1ccc(S(=O)(=O)N2CN(Cc3ccco3)c3nc4ccccc4nc32)cc1	9	21	0	8	28*	10	-11
c1cc2c3c(cccc3c1)C(N1CCOCC1)=N2	29	34	-19	45*	32*	31	28*	GLD1 RNA confirm=32*
O=C(CN1C(=O)C2CC=C(Cl)CC2C1=O)NCc1ccccc1 (centres undefined)	41*	20	-27*	42*	34*	42*	38*	GLD1 RNA confirm=33*
Cc1ccc2c(c1)N(CC(=O)NCCC1=CCCCC1)C(=O)c1cccnc1O2	4	nt	-2	5	-10	6	nt
COc1ccc(S(=O)(=O)NC(C(=O)NCCc2ccccn2)C(C)C)cc1 (centres undefined)	0	-1	0	0	5	-1	nt
Cc1sc2nc(COC(=O)c3cccc(OC(F)F)c3)[nH]c(=O)c2c1C	3	-17	-2	4	-10	2	nt
CCC1Nc2ncnc(N3CCc4ccccc4C3)c2N(Cc2ccc(Br)cc2)C1=O (centres undefined)	nt	nt	nt	nt	-4	nt	nt
O=C1C2CC=C(Cl)CC2C(=O)N1CCc1ccccc1 (centres undefined)	33*	25	-34*	43*	25*	41*	48*	GLD1 RNA confirm=21
O=C(O)CCc1ccc(S(=O)(=O)Nc2cc(C(F)(F)F)ccc2N2CCCC2)cc1	nt	nt	nt	nt	2	nt	nt
O=C(Nc1ccccc1Cl)Nc1ccnn1C1CCN(C(=O)CCN2CCCO2)CC1	4	nt	5	2	4	11	nt
N#CCc1ccc(OC(=O)c2cnccc2C(F)(F)F)cc1	6	nt	0	1	1	-1	nt
CCOc1ccccc1NC1=C(Cl)C(=O)N(c2ccc(OC)cc2)C1=O	7	-5	-1	0	8	8	nt
O=C(CN1C(=O)NC2(CCCCC2)C1=O)Oc1ccc2c(C(F)(F)F)cc(=O)oc2c1	33*	nt	1	59*	54*	39	33*	GLD1 RNA confirm=49*
O=C(Nc1ccc(Cl)cc1)Nc1ccc(S(=O)(=O)Nc2ncccn2)cc1	-1	-8	-1	9	65*	-2	48*
CCOc1ccc(OCCC(=O)OCC(=O)N2CCN(S(=O)(=O)c3ccc(C)cc3C)CC2)cc1	nt	nt	nt	nt	20*	nt	3
CCOC(=O)C1CSC(CC(=O)Nc2ccc(OC(F)(F)F)cc2)C(=O)N1 (centres undefined)	4	-20	0	6	6	0	nt
COc1ccc(-c2csc(C(C)(O)c3ccc(F)c(F)c3)n2)cc1OC (centres undefined)	nt	nt	nt	nt	-5	nt	nt
COc1ccc(NC2CCN(C3CC(=O)N(c4ccc(F)c(Cl)c4)C3=O)CC2)cc1 (centres undefined)	3	5	-3	3	17*	4	-3
O=C(CN1C(=O)NC2(CCCCC2)C1=O)Nc1ccc2[nH]c(=O)[nH]c2c1	9	nt	nt	0	40*	6	-8

Screening data (PubChem BioAssay)
